Results on 39 compounds are retold here after PubChem BioAssay (EPA / NIEHS).

Values joined by “and” are separate entries in the source; they are usually repeats but may differ in a detail not shown here. Equal values may be shown once. Some compounds were tested as several samples or in several runs, with calls that do not always agree. Active and inactive are the calls of the source. Rule for the calls: active = hit-call score of the fitted dose curve at least 0.9, where 1 is the maximum; inactive = score below 0.9.

Read-out in this assay: Epidermal growth factor receptor (EGFR), EGFR (gene 1956)
The assay is described as follows: BSK_hDFCGF_EGFR: BioMAP Diversity Plus: hDFCGF Assay for Epidermal growth factor receptor (EGFR) Biomarker Activity (AID 2283057). To be noted: primary human foreskin fibroblasts; actives raise or lower the signal. As for the experimental part: BSK_hDFCGF is a cell-based, multiplexed-readout assay that uses foreskin fibroblast, a human skin primary cell, with measurements taken at 24 hours after chemical dosing in a 96-well plate.BSK_hDFCGF_EGFR is an assay component measured in the BSK_hDFCGF assay. It measures EGFR antibody related to regulation of gene expression using ELISA technology.Data from the assay component BSK_hDFCGF_EGFR was analyzed into 1 assay endpoint. This assay endpoint, BSK_hDFCGF_EGFR, was analyzed with bidirectional fitting relative to DMSO as the negative control and baseline of activity. Using a type of binding reporter, gain or loss-of-signal activity can be used to understand changes in the signaling as they relate to the gene EGFR. Furthermore, this assay endpoint can be referred to as a primary readout, because this assay has produced multiple assay endpoints where this one serves a signaling function. To generalize the intended target to other relatable targets, this assay endpoint is annotated to the kinase intended target family, where the subfamily is receptor tyrosine kinase.
The levels of cell surface (or secreted, indicated by the prefix "s") biomarker endpoints were measured by ELISA. Overt cytotoxicity to cells in confluent adherent cultures (all systems other than the BT system) was assessed by measuring total protein levels using sulforhodamine B (SRB) staining in parallel cultures at the time of biomarker measurements, indicated as SRB endpoints. For proliferation assays for adherent cell types, individual cell types are cultured at sub-confluence and relative cell numbers quantified by SRB staining at time points optimized for each system (48 h: 3C and CASM3C systems; 72 h: BT and HDF3CGF systems; 96 h: SAg system). SRB was performed by staining cells with 0.1% SRB after fixation with 10% TCA and reading wells at 560 nm.Viability and proliferation of PBMC (T cells) was quantified by Alamar Blue reduction for the SAg and BT systems. For PBMC viability (referred to as PBMC Cytotoxicity within the assay endpoint names), cells were plated (75,000/well in a 96-well plate) and then chemical samples added for 1 h before addition of activators, SEB and TSST-1 (20 ng/mL final concentration each). Cells were incubated for 90 h. Then, Alamar Blue (20 uL/well) (Invitrogen, Cat DAL1100) was added for 6 h, and the plates were read with a fluorescence microplate reader at 546/580 nm (excitation/emission). For PBMC proliferation, cells were plated and activated as above but incubated for only 16 h prior to addition of Alamar Blue. Plates were read after 6 h.
Turning to `CCC(C)(C)c1ccc(O)c(C(C)(C)CC)c1`, the outcome was inactive. Regarding `O=C(O)C(Cl)(Cl)Cl`, the result was inactive. The same measure, in the same setting: next, `O=C(O)C(F)(F)C(F)(F)C(F)(F)C(F)(F)C(F)(F)C(F)(F)F`: “inactive”; `O=C(Nc1ccc2[nH]ccc2c1)c1cc2cc(F)ccc2n1Cc1cccc(F)c1`: “inactive”; `COC(=O)c1sccc1S(=O)(=O)NC(=O)Nc1nc(C)nc(OC)n1`: “inactive”.

On to `O=c1[nH]c(=O)[nH]c(=O)[nH]1`, for which the outcome was inactive.

`CC(C)c1ccc(CO)cc1`: the result was inactive. Take `C=CC(=O)OCCCCCC(C)C`: the outcome was inactive. As for `O=C(OC1CCCCC1)c1ccccc1C(=O)OC1CCCCC1`, the AC50 was 20.9 µM (active).

Take `Oc1c(I)cc(I)cc1I`: the result was inactive. Take `ClC(Cl)=C(Cl)C(Cl)=C(Cl)Cl`: the outcome was inactive. Still for that read-out and setting: next, `NC(=O)O`: “inactive”. Regarding `Nc1ccc(-c2ccc(N)c(Cl)c2)cc1Cl`, the result was inactive.

For `O=Cc1cccc(Oc2ccccc2)c1`, the outcome was inactive. Turning to `Nc1ncc([N+](=O)[O-])s1`, the result was inactive. Turning to `COc1cc(-c2ccc(N)c(OC)c2)ccc1N`, the result was inactive. Consider `Oc1ccc(-c2ccccc2)cc1`, for which the result was inactive. For `Nc1cccc2ccccc12`, the outcome was inactive. As for `CC1(C)Cc2cccc(O)c2O1`, the result was inactive. Turning to `O=S(=O)(c1ccc(Cl)cc1)c1ccc(Cl)cc1`, the result was inactive. On to `CC(=O)OC(c1ccccc1)C(Cl)(Cl)Cl` (stereo not given), for which the result was inactive.

Consider `CC(C)(OO)c1ccccc1`, for which the AC50 was 35.8 µM (active).

Take `COC(=O)Cc1ccccc1`: the outcome was inactive. `COP(=S)(OC)Oc1cc(Cl)c(Cl)cc1Cl`: the outcome was inactive. Consider `CCCCC(CC)CO[N+](=O)[O-]` (stereo not given), for which the outcome was inactive.

For `COP(=S)(OC)Oc1c(Cl)cc(C)cc1Cl`, the result was inactive.

For `ClCC(Cl)CCl`, the result was inactive.

As to `C=C(C)C(=O)[O][Sn]([CH2]CCC)([CH2]CCC)[CH2]CCC`, the outcome was inactive. On to `CCOP(=S)(OCC)Oc1ccc(S(C)=O)cc1` (stereo not given), for which the result was inactive. With `CCOC(=O)/C=C(C)/C=C/C[C@@H](C)CCCC(C)C`, the result was inactive. As to `CC12CC1(C)C(=O)N(c1cc(Cl)cc(Cl)c1)C2=O` (stereo not given), the outcome was inactive. As for `ClC1=C(Cl)[C@]2(Cl)[C@H]3[C@H]([C@H]4C=C[C@H]3C4)[C@@]1(Cl)C2(Cl)Cl`, the result was inactive.

For the compound `O=[N+]([O-])c1ccc2c3c(cccc13)CC2`, the outcome was inactive. On to `O=C(O)C(F)(F)C(F)(F)C(F)(F)C(F)(F)C(F)(F)C(F)(F)C(F)(F)C(F)(F)C(F)(F)C(F)(F)F`, for which the AC50 is 835 nM (active) and 906 nM (active); the outcome was inactive.

Consider `C[C@@H]1C[C@@H]([C@H](O)CC2CC(=O)NC(=O)C2)C(=O)[C@@H](C)C1`, for which the result was inactive. As for `ClC1(Cl)C2(Cl)C3(Cl)C4(Cl)C(Cl)(Cl)C5(Cl)C3(Cl)C1(Cl)C5(Cl)C24Cl` (stereo not given), the outcome was inactive.

With `COC[C@H](C)N(C(=O)CCl)c1c(C)csc1C`, the result was inactive. With `Cc1ccccc1N`, the result was inactive. For `CC(C)(C)CC(C)(C)c1ccc(O)cc1`, the half-maximal activity concentration (AC50) was 20 µM (active).

By AC50 is commonly meant the concentration at which the activity in the assay is half-maximal.
